The results in this text go back to PubChem BioAssay.

Assay [1] deals with Wnt5a (protein binding on small-molecule microarray). Briefly: small molecules binding Wnt5a protein – biophysical, small-molecule microarray, 635/667 nm fluorescence, primary screen (AID 1142).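 Further: fluorescence read at 667 nm with signal to noise per printed feature.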 The following applies: 635 nm fluorescence, higher = more signal.
Assay [2] in a line: ATP-based viability of Huh7 replicon cells – cell-based, CellTiter-Glo luminescence, basal, 48 h, cytotoxicity control for HCV replication inhibitor project, primary screen (AID 1143).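 Further: Huh7 hepatoma cells carrying a hepatitis C replication reporter with no stimulus; test concentration not given here.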 The following applies: higher = more signal, called active from +8 up or from −8 down. (A replicon is a self-replicating genome or part of one, used to study replication in cells.)
Assay [3] is described as follows: Pseudomonas biofilm growth suppression – PAO1 strain, BacTiter-Glo luminescence, LB-PBS, primary screen (AID 1144). The following applies: P. aeruginosa PAO1 biofilm, 12 h, higher = more signal.
The nature of assay [4]: basal CRE-LacZ reporter activity in PC12 – cell-based, unstimulated, primary screen (AID 1145). The following applies: no forskolin, luminescence, 4.5 h, higher = more signal, called active from +8 up or from −8 down.
The nature of assay [5]: forskolin-driven CRE-LacZ activity in PC12 – cell-based, CRE-LacZ reporter, forskolin-stimulated, primary screen (AID 1146).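 Further: PC12 cells with 6xCRE LacZ reporter stimulated by forskolin 10 µM; beta-galactosidase reporter signal reflecting CREB driven transcription.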 The following applies: luminescence, 4.5 h, higher = more signal, called active from +8 up or from −8 down.
For assay [6], the target named is Streptavidin (Streptomyces avidinii) (UniProt P22629). Put plainly: compounds binding control protein streptavidin – biophysical, small-molecule microarray, 635/667 nm fluorescence, artefact control for SMM compound annotation, primary screen (AID 1147).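 Further: signal reflects streptavidin binding to arrayed compounds as a control protein.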 As to conditions: higher = more signal.
Assay [7] can be described thus: probe aInhba binding on compound microarray – biochemical, small-molecule microarray, 635/667 nm fluorescence, primary screen (AID 1148).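 Further: score merges 667nm spot fluorescence with signal-to-noise for antibody binding to printed compounds.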 The following applies: higher = more signal.
Assay [8] deals with Torsin-1A (Homo sapiens) (UniProt O14656). Briefly: TOR1A wild-type binding on microarray – cell lysate, small-molecule microarray, lysate, 635/667 nm, primary screen (AID 1149). As to conditions: COS7 hTOR1A-WT lysate, 635 nm fluorescence, higher = more signal.
Assay [9] shares this target. Put plainly: torsin A mutant lysate binding on microarrays – cell lysate, small-molecule microarray, COS7 lysate, 635/667 nm fluorescence, primary screen (AID 1150).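 Further: score pools 667 nm emission and signal to noise measuring lysate protein binding.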 As to conditions: COS7 hTOR1A mutant lysate, 635 nm fluorescence, higher = more signal.
Assay [10] concerns Sonic hedgehog protein (Shh). Put plainly: Sonic hedgehog microarray binding compounds – biochemical, small-molecule microarray, 635/667 nm fluorescence, primary screen (AID 1151).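 Further: Shh protein binding to compounds spotted on small-molecule microarray slides; score combines spot fluorescence intensity with signal-to-noise across triplicate slides.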 As to conditions: 635 nm fluorescence, higher = more signal.
The nature of assay [11]: optical density shifts of acrAB sulA E. coli – strain DRC41, OD650, 48 h, E. coli filamentation inducer project, primary screen (AID 1152).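 Further: E. coli MC1000 strain DRC41 lacking acrAB efflux pump and sulA.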 The following applies: higher = more signal, called active from +8 up or from −8 down.
Assay [12] is described as follows: probe aLefty1 binding on compound microarray – biochemical, small-molecule microarray, 635/667 nm fluorescence, primary screen (AID 1153).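 Further: score merges spot fluorescence with signal-to-noise ratio from the scanned slide images.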 As to conditions: higher = more signal.
A short description of assay [13]: plasmodial surface anion channel blockers, osmotic lysis – cell-based, P. falciparum Indochina, OD700, 1 h, primary screen (AID 1154). As to conditions: P. falciparum Indochina infected RBC osmotic lysis, higher = more signal, called active from +8 up or from −8 down.
Assay [14] is described as follows: plasmodial surface anion channel blockers, osmotic lysis – cell-based, P. falciparum Indochina, OD700, 2 h, primary screen (AID 1155).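 Further: lysis reports solute entry through the parasite surface anion channel PSAC.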 The following applies: P. falciparum Indochina infected erythrocytes, higher = more signal, called active from +8 up or from −8 down.
The nature of assay [15]: changes in parasitized red cell lysis, either direction – P. falciparum Indochina, OD700, 3 h, PSAC antagonist project, primary screen (AID 1156). The following applies: P. falciparum-infected erythrocytes, osmotic lysis, higher = more signal, called active from +8 up or from −8 down.
Assay [16] is described as follows: plasmodial surface anion channel blockers, osmotic lysis – cell-based, P. falciparum Indochina, OD700, 18 h, primary screen (AID 1157). As to conditions: P. falciparum Indochina infected erythrocytes, osmotic lysis OD700, 18 h; higher = more signal, called active from +8 up or from −8 down.
Assay [17] is described as follows: S6 kinase pathway phospho-S6 level changes – cell-based, A549, cytoblot, luminescence, serum-stimulated, primary screen (AID 1158).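 Further: serum-stimulated A549 lung adenocarcinoma cells; signal is phosphorylated S6 detected by cytoblot immunostaining with HRP secondary.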 As to conditions: 5 h, higher = more signal.
For assay [18], the target named is NADPH oxidase 2 (Homo sapiens) (UniProt P04839). Put plainly: compounds shifting NOX2 Amplex Red fluorescence – cell-based, HEK293-NOX2, PMA-stimulated, NOX inhibitor project, primary screen (AID 1159). Further: test concentration not given here. The following applies: 45 min, higher = more signal, called active from +8 up or from −8 down.
Assay [19] addresses NADPH oxidase 4 (Homo sapiens) (UniProt Q9NPH5). Briefly: compounds shifting NOX4 Amplex Red fluorescence – cell-based, HEK293-NOX4, tetracycline-induced, NOX inhibitor project, primary screen (AID 1160). As to conditions: HEK293-NOX4, Amplex Red H2O2 fluorescence, 45 min; higher = more signal, called active from +8 up or from −8 down.
The target in assay [20] is NADPH oxidase 5 (Homo sapiens) (UniProt Q96PH1). Briefly: compounds shifting NOX5 Amplex Red fluorescence – cell-based, HEK293-NOX5, NOX inhibitor project, primary screen (AID 1161). As to conditions: HEK293-NOX5, ionomycin, 45 min, higher = more signal.

Calls of active or inactive are those of the source. Unless noted, how the calls were made is not given here.

Sequence of Torsin-1A (Homo sapiens) (O14656 whole entry, looked up): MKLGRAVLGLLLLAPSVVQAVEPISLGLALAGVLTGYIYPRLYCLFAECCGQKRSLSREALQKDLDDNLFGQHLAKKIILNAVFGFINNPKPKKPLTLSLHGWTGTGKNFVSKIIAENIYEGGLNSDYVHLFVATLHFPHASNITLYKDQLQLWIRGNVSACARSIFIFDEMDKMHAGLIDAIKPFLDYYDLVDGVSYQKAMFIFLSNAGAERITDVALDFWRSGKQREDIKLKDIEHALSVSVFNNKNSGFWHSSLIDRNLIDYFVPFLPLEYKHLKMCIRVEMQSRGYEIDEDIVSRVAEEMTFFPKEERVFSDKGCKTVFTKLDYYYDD
Sequence of NADPH oxidase 5 (Homo sapiens) (Q96PH1 whole entry, looked up): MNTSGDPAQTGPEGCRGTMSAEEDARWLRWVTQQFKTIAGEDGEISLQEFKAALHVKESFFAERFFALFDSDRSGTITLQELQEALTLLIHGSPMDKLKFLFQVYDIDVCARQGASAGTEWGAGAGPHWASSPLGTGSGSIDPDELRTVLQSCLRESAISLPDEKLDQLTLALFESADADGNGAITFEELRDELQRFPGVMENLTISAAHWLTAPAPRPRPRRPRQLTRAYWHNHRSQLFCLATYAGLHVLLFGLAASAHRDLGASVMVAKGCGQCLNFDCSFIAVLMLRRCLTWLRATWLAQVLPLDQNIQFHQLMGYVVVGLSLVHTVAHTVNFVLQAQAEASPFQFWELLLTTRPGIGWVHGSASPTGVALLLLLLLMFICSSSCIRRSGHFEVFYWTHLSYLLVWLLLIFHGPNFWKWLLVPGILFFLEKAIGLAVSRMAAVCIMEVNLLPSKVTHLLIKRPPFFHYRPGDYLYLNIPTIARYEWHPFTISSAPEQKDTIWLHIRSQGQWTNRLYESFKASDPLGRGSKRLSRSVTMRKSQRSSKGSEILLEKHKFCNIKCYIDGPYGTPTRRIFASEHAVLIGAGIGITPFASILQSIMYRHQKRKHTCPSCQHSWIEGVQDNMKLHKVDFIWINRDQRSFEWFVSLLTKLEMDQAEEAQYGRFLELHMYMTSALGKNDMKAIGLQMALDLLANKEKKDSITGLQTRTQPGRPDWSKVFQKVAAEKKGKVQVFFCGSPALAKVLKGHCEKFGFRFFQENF
Sequence of NADPH oxidase 4 (Homo sapiens) (Q9NPH5 whole entry, looked up): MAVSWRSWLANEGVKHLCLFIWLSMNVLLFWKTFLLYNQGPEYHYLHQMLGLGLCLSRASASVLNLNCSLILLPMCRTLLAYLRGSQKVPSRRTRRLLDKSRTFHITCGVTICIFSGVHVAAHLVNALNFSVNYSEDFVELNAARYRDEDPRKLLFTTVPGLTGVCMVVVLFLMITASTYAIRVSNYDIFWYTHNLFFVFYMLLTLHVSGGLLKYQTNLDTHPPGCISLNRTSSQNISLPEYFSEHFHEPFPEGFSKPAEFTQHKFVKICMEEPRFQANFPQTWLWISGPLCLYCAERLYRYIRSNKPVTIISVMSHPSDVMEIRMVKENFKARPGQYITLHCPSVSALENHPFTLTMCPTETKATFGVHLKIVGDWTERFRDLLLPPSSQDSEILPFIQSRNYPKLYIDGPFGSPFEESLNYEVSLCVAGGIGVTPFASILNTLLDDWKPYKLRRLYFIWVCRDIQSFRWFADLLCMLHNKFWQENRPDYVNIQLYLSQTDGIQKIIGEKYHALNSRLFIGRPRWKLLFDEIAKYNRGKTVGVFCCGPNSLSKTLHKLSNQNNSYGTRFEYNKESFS
Sequence of Streptavidin (Streptomyces avidinii) (P22629 whole entry, looked up): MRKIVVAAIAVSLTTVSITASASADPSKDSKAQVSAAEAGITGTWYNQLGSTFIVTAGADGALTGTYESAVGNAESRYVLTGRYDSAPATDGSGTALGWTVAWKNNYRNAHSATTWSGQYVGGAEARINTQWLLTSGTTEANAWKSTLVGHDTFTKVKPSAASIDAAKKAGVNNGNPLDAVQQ
Sequence of NADPH oxidase 2 (Homo sapiens) (P04839 whole entry, looked up): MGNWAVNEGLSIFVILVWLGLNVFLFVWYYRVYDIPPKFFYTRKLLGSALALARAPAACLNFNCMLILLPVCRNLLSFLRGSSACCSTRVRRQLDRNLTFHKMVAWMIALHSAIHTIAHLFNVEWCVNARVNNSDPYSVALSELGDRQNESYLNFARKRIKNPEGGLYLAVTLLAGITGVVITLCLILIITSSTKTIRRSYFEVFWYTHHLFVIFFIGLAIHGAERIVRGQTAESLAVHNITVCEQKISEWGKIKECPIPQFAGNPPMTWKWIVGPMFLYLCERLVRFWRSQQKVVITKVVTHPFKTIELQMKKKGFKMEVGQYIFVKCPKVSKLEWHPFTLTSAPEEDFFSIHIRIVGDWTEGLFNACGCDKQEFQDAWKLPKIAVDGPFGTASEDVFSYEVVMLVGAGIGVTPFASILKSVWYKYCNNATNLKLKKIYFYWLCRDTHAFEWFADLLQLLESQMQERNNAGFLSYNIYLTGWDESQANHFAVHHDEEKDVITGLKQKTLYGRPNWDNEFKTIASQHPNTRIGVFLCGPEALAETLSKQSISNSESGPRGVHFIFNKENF

On to `CC(CCN1CCc2nc(-c3ccccc3)c(-c3ccccc3)cc2C1)=NOC[C@@H](C)[C@H](OCc1ccccc1)C(C)C`, for which the composite z-score is -0.492 in [1]; -0.717 in [6]; -0.261 in assay [7]; -2.11 in [8]; -1.21 in assay [9]; -0.819 in assay [10]. Moreover, in assay [12], the composite z-score was -0.0464. In addition, the z-score in assay [2] is 0.232 (inactive); in assay [3] it was -0.612 (inactive); in assay [4], 2.07 (inactive); in assay [5], -0.17 (inactive); in assay [11], -0.268 (inactive); in assay [13], 1.43 (inactive). The z-score in assay [14] was 1.03 (inactive); in assay [15], 1.21 (inactive); in [16], 0.637 (inactive); in assay [17], 0.116; in assay [18] it was 0.837 (inactive); in [19] it was -1.74 (inactive). Moreover, in assay [20], the z-score is -0.578.

Turning to `CCCNC(=O)OC[C@H]1O[C@H](CCON=CC[C@@H]2C=C[C@H](OC(C)=O)[C@@H](COC(C)=O)O2)C=C[C@@H]1Oc1ccc(OC)cc1`, the composite z-score was 0.371 in [1]; 0.0822 in [6]; -0.128 in assay [7]; -0.475 in assay [8]; 0.0275 in assay [9]; 0.535 in assay [10]. This compound displayed a composite z-score in assay [12] of -0.145. The z-score in assay [2] is 0.0377 (inactive); in [3], 0.348 (inactive); in assay [4], 0.345 (inactive); in assay [5], 0.391 (inactive); in assay [11], -0.413 (inactive); in assay [13], 1.6 (inactive). Besides, the z-score in assay [14] is 0.405 (inactive); in assay [15], 0.126 (inactive); in assay [16] it was 0.392 (inactive); in [17] it was -0.397; in assay [18], -1.02 (inactive); in assay [19], 0.143 (inactive). Moreover, in assay [20], the z-score is -1.07.

Consider `C=C(/C(=C/C[C@@H](OC(=O)c1ccncc1)c1ccc(OCCO)cc1)c1cnc2ccccc2c1)C(C)C`, for which the composite z-score came out at 0.73 in [1]; 0.283 in assay [6]; 0.0108 in [7]; 1.55 in assay [8]; 0.815 in assay [9]; 2.11 in assay [10]. Also, the composite z-score in assay [12] was -0.0199. Besides, the z-score is -8.41 (active) in [2]; -0.56 (inactive) in assay [3]; 6.47 (inactive) in [4]; -0.209 (inactive) in assay [5]; 1.13 (inactive) in assay [11]; 12.8 (active) in [13]. Further, the z-score in [14] is 4.25 (inactive); in [15], -1.77 (inactive); in [16], -0.0139 (inactive); in [17] it was 0.13; in assay [18], -2.73 (inactive); in assay [19], -0.648 (inactive). For the same compound, the z-score in [20] is -3.24.

For `C=CC[C@@H]1C=C[C@H](ON=C2c3cc(OC)ccc3O[C@H](c3cccc(OC)c3)[C@H]2O)[C@@H](CO)O1`, the composite z-score in [1] is -0.0596; in [6] it was 0.0285; in assay [7], -0.182; in [8], -0.0807; in assay [9], -0.129; in assay [10] it was 0.723. For the same compound, the composite z-score in assay [12] was -0.0011. The z-score in [2] was -0.375 (inactive); in [3], 0.0436 (inactive); in [4], 5.59 (inactive); in [5], 0.442 (inactive); in assay [11], 0.97 (inactive); in assay [13], 2.12 (inactive). For the same compound, the z-score in [14] is 0.637 (inactive); in assay [15], 0.562 (inactive); in [16], 0.49 (inactive); in assay [17], -0.171; in assay [18], -0.334 (inactive); in assay [19] it was 0.593 (inactive). Also, in assay [20], the z-score came to 0.021.

As to `O=C1C[C@]2(c3ccc([N+](=O)[O-])cc3)C(=O)N(CCN3CCOCC3)c3cc(CO)ccc3[C@H]2N1CC12CC3CC(CC(C3)C1)C2`, the composite z-score in assay [1] was -0.433; in assay [6], -0.0783; in assay [7] it was -0.122; in assay [8], -0.967; in assay [9], -0.862; in assay [10] it was -0.509. This compound also had a composite z-score in [12] of 0.056. The z-score in assay [2] was -1.04 (inactive); in assay [3], -0.954 (inactive); in assay [4], 0.324 (inactive); in [5], 0.247 (inactive); in assay [11] it was 0.319 (inactive); in [13], 1.4 (inactive). Moreover, the z-score is -0.103 (inactive) in assay [14]; 1.68 (inactive) in [15]; 0.45 (inactive) in assay [16]; 0.349 in assay [17]; 0.194 (inactive) in [18]; -1.09 (inactive) in [19]. In addition, in assay [20], the z-score was -2.03.

Regarding `CC(CCN1CCc2nc(-c3ccccc3)c(-c3ccccc3)cc2C1)=NO[C@H](C)c1cn([C@@H]2COC[C@H]2O)nn1`, the composite z-score in [1] is 0.0025; in assay [6], -0.384; in assay [7], 0.0183; in assay [8] it was 1.01; in [9], 1.11; in [10], 0.572. The composite z-score in [12] is 0.0026. For the same compound, the z-score in assay [2] was -0.615 (inactive); in assay [3], -0.733 (inactive); in [4], 0.983 (inactive); in assay [5] it was -0.258 (inactive); in assay [11], 0.548 (inactive); in assay [13] it was 4.09 (inactive). The z-score in [14] was 0.722 (inactive); in [15], 1.56 (inactive); in assay [16], 0.391 (inactive); in assay [17] it was 0.387; in assay [18], -2.96 (inactive); in assay [19], 0.289 (inactive). In addition, the z-score in assay [20] was -0.331.

Turning to `Cn1cccc1C(O)C1C=CC2C(=O)NC(=O)C2N1Nc1ccccn1` (stereo not given), the composite z-score in assay [1] was 0.0956; in assay [6], 0.126; in assay [7], -0.231; in assay [8], 0.3; in assay [9], 0.197; in assay [10], 0.64. This compound also yielded a composite z-score in assay [12] of -0.289. For the same compound, the z-score in assay [2] is -3.04 (inactive); in assay [3] it was 0.465 (inactive); in assay [4], -0.326 (inactive); in assay [5] it was 0.583 (inactive); in assay [11] it was -1.07 (inactive); in [13] it was 2.33 (inactive). Moreover, the z-score is 2.41 (inactive) in [14]; 0.801 (inactive) in [15]; 1.49 (inactive) in assay [16]; -1.14 in [17]; -2.54 (inactive) in assay [18]; -4.94 (inactive) in assay [19]. Further, in [20], the z-score is -5.28.

Take `C[C@@H]1C=CCC(=O)OC[C@H](C)C(=O)N[C@@H](C)C(=O)OC1`: the composite z-score is 0.268 in assay [1]; 0.34 in assay [6]; -0.0044 in assay [7]; 1.51 in [8]; 0.527 in [9]; 1.3 in [10]. For the same compound, the composite z-score in [12] was -0.0104. Further, the z-score in [2] is -0.568 (inactive); in assay [3], -0.298 (inactive); in assay [4], -0.887 (inactive); in assay [5], -0.24 (inactive); in [11], 0.811 (inactive); in [13], 0.378 (inactive). Besides, the z-score is 0.371 (inactive) in assay [14]; 0.623 (inactive) in assay [15]; 0.342 (inactive) in [16]; -0.276 in assay [17]; -0.727 (inactive) in assay [18]; 0.527 (inactive) in assay [19]. Also, the z-score in assay [20] is 0.619.
